Assay results: the supplement of paper PMC11732987, “Enantioselective OTUD7B fragment discovery through chemoproteomics screening and high-throughput optimisation” (Communications Chemistry, 2025)

How the values were obtained:
Test in all cases: log2 ratio of Biotin-Ahx-Ub-VS probe labelling (fragment/DMSO); higher = less target engagement (more negative = stronger competition), active = hit call of the paper (q ≤ 0.05, log2 ratio ≤ -1)
Settings in all cases: compound concentration: 200 uM; treatment time: 3 h
[1] = molecular target: T1, USP19 (UniProt O94966)
T1 sequence (whole entry): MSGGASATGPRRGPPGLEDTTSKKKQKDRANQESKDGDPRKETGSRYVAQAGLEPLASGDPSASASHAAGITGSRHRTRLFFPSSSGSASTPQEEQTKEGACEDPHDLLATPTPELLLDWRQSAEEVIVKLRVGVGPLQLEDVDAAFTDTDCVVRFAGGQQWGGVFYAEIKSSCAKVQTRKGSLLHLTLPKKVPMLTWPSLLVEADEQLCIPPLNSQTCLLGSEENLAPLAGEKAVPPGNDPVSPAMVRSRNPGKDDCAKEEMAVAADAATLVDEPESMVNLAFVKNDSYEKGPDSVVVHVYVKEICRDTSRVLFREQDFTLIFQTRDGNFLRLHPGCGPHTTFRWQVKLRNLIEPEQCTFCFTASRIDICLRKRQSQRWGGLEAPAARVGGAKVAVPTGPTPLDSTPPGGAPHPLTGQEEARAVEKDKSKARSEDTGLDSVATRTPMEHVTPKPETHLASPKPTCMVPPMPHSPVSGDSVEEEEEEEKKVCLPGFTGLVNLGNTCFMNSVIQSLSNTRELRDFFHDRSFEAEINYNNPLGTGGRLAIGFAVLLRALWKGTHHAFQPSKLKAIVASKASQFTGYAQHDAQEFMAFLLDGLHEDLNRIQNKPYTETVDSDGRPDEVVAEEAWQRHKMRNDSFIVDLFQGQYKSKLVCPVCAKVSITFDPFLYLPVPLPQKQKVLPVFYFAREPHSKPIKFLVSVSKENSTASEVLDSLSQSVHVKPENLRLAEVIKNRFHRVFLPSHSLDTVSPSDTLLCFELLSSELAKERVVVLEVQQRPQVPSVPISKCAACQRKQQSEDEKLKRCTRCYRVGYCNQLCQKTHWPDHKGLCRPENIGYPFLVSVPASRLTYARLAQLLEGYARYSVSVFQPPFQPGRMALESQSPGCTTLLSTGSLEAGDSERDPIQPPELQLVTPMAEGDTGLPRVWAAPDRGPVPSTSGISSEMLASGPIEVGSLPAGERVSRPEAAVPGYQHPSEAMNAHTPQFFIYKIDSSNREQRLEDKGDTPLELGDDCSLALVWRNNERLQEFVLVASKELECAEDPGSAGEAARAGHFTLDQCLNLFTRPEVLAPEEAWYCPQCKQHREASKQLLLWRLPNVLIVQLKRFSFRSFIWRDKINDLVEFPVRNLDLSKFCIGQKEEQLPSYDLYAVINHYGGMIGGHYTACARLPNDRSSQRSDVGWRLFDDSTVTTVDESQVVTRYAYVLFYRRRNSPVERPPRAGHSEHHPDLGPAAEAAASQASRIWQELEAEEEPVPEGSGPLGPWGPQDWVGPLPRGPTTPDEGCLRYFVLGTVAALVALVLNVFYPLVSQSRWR
Summary of the method: (§1)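 Each value is an average log2 ratio of fragment to vehicle, tested by unpaired t-test. The underlying Spectronaut label-free quantities were global-median-normalised, and only proteins with ≥2 unique peptides were included. Triplicate HEK293T lysate samples (495 µg) were exposed to fragment at 200 µM or vehicle for 3 h, then to Biotin-Ahx-Ub-VS at 0.5 µM final for 1 h, before NeutrAvidin enrichment of labelled DUBs, LysC and trypsin digestion, and diaPASEF LC-MS/MS.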

[2] = molecular target: USP24 (UniProt Q9UPU5)
Summary of the method: as §1

[3] = molecular target: T2, USP25 (UniProt Q9UHP3)
T2 sequence (whole entry): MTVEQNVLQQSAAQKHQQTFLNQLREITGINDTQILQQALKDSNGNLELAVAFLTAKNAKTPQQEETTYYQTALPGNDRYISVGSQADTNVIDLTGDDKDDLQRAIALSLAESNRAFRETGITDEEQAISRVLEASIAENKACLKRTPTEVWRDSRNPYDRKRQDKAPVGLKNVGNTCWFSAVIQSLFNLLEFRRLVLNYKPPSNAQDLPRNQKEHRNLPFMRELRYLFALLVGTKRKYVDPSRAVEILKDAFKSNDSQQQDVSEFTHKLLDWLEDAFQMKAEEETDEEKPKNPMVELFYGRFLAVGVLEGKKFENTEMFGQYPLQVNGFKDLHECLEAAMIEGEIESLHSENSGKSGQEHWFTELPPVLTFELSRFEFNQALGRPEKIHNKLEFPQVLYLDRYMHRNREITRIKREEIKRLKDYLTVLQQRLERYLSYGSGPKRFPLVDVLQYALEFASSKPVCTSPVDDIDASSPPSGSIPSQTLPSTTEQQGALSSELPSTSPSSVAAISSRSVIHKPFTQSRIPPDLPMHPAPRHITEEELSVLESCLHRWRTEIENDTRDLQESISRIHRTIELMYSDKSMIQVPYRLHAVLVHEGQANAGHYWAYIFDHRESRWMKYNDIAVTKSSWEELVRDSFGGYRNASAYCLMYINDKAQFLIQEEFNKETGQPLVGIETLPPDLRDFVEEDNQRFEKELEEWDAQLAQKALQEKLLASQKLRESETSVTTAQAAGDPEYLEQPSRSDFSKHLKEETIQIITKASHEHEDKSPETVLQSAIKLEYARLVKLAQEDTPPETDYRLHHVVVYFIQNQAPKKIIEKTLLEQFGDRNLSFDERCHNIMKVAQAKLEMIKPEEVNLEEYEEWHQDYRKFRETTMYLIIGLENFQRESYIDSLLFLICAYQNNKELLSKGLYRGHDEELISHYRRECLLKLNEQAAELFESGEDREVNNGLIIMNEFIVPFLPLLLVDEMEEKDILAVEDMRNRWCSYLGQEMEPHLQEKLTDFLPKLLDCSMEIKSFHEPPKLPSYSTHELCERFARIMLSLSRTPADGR
Summary of the method: as §1

[4] = molecular target: T3, USP28 (UniProt Q96RU2)
T3 sequence (whole entry): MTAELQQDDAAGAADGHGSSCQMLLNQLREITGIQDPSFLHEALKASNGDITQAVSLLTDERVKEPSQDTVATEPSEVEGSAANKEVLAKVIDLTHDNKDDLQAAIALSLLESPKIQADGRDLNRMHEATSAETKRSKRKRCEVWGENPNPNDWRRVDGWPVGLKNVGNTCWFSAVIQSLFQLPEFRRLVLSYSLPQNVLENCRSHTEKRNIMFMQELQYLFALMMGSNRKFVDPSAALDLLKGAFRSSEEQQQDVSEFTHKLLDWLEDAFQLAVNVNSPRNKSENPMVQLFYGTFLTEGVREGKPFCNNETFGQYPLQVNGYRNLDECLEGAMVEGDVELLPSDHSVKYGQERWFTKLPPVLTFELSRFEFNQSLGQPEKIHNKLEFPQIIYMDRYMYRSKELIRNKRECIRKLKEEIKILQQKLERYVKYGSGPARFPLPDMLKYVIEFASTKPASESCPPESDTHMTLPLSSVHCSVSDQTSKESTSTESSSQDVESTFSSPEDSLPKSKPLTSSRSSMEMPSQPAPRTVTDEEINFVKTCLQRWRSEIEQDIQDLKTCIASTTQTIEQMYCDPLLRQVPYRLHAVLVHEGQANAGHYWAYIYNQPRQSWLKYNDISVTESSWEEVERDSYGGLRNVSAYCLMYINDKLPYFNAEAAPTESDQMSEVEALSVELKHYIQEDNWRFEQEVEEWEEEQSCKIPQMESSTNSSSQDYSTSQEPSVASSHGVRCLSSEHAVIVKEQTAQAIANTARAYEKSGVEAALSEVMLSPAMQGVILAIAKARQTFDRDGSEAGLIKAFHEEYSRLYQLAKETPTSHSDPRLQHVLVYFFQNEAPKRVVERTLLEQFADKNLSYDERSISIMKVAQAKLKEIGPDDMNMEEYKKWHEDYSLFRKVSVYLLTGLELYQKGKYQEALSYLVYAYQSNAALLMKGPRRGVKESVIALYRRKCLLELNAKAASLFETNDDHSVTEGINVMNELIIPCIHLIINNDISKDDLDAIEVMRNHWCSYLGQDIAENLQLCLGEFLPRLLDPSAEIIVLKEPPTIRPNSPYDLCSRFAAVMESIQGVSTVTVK
Summary of the method: as §1

Measured: log2 ratio of Biotin-Ahx-Ub-VS probe labelling

USP24, sequence (Q9UPU5 whole entry): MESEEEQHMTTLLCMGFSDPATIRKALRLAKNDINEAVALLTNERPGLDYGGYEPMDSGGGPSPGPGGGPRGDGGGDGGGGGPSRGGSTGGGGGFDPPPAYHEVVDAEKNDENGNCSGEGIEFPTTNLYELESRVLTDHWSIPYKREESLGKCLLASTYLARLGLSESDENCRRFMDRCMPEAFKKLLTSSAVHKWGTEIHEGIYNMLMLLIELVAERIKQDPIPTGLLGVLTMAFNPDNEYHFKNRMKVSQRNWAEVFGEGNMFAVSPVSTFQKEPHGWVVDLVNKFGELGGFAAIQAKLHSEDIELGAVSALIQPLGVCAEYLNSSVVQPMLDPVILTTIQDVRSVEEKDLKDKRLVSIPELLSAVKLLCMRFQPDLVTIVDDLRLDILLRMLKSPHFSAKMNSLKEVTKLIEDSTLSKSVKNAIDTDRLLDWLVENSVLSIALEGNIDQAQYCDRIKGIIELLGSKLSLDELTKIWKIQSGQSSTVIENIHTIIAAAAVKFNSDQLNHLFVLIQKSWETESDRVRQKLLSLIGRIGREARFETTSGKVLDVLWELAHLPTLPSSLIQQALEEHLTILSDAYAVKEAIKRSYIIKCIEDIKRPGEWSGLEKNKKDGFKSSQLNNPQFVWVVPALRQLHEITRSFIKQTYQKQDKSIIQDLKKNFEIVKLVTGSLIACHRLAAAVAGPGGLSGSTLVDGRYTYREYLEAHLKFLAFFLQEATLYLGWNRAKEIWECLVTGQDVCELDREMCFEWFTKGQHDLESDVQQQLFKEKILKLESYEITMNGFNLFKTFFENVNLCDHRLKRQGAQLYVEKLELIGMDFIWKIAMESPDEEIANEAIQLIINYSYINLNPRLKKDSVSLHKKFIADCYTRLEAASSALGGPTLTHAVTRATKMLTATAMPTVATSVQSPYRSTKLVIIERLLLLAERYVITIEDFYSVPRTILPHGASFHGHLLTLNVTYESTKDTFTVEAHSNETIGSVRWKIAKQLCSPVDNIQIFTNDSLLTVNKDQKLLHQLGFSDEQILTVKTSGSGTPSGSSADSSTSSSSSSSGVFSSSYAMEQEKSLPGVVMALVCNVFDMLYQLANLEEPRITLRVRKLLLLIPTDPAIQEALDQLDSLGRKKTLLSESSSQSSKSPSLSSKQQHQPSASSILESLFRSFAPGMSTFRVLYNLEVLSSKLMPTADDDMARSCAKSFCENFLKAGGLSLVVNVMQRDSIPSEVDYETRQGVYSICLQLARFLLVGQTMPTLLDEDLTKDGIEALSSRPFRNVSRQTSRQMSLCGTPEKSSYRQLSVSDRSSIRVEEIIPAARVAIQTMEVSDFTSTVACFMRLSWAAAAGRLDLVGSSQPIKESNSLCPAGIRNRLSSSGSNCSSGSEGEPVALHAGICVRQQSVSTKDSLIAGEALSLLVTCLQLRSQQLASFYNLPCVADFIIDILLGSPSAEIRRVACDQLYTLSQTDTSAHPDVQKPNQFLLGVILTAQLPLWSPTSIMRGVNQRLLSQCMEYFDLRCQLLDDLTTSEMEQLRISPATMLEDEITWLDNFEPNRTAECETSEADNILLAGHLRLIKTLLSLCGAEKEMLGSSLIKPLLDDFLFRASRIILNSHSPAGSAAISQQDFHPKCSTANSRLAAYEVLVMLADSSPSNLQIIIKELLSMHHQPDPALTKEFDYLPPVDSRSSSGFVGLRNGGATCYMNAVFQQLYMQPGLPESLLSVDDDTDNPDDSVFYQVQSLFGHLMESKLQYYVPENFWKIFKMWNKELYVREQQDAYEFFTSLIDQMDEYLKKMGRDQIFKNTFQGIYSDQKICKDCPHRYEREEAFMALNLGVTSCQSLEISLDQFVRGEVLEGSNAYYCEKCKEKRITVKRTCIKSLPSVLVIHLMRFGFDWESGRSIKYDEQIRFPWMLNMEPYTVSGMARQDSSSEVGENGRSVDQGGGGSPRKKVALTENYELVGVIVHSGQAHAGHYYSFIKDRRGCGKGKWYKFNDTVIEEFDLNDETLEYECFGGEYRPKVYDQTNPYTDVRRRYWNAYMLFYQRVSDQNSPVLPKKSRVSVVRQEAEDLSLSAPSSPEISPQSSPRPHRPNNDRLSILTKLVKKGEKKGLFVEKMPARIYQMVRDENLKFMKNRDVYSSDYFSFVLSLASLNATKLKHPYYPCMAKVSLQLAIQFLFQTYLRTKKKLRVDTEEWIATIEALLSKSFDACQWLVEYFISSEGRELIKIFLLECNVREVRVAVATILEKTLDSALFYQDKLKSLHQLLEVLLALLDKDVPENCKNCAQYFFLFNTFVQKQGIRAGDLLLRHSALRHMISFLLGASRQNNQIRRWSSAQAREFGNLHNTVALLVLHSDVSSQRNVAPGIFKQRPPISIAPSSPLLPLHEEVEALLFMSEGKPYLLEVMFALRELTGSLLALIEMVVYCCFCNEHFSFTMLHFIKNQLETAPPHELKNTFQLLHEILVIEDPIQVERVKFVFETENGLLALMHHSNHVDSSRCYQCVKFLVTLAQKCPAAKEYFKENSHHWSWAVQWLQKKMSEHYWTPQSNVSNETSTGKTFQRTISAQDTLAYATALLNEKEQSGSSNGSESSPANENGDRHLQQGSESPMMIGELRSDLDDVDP

Cc1cc(C2CCCN2C(=O)CCl)nn1C.Cl (centres undefined)
inactive: [1] -0.282 | [2] -0.202 | [3] -0.257 | [4] -0.271
